The source made the active and inactive calls. The calls were made as follows: active = hit-call score of the fitted dose curve at least 0.9, where 1 is the maximum; inactive = score below 0.9.
Assay: CCTE_Deisenroth_DEVTOX-GLR_Pluri_CellCount: Viability Assessment in CCTE's DevTox GLR-Pluri Assay Evaluation of Total Cell Counts, Deisenroth Lab (AID 2284430)
Procedure, shortened: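 RUES2-GLR human pluripotent cells, seeded 24 h, then differentiated 48 h with two chemical exposures 24 h apart; 10-point series 1 nM - 200 uM. Fixed, nuclear-stained, imaged (5 fields/well); nuclei count as % change vs 0.2% DMSO.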

SMILES: CC1=C2C[C@H]3[C@@H](CC=C4C[C@@H](O)CC[C@@]43C)[C@@H]2CC[C@]12O[C@@H]1C[C@H](C)CN[C@H]1[C@H]2C
- outcome: inactive

SMILES: C=CC(N)=O
- outcome: inactive
